Experimental data from PubChem BioAssay AID449762 (Southern Research Specialized Biocontainment Screening …, 2010).
Among all 330,000 compounds or so, about 1,900 (0.58%) were called active. Another 4% or so got no clear call; they are omitted. These entries were drawn from the full list. Potency and affinity values are given separately. Values without a mark were called inactive. Rule as the data show it: inconclusive = inhibition above about 70% without an active follow-up result; inactive = below that.

test: M. tuberculosis growth inhibition, HTS (AID 449762);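 also: bacterial growth assessed after seven days of incubation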; details: M. tuberculosis H37Rv growth inhibition, 7H9 media; at 25 µM; active compounds read high

Structure (SMILES)	inhibition [%]
COc1ccccc1C(=O)NC(CCSC)C(=O)OCC(=O)N1CCCC1=O (stereo not drawn)	-5.17
COc1ccc(-c2c(C#Cc3ccsc3)c3cc(-c4ccc5cc[nH]c5c4)ccc3n2C)cc1	-6.96
CN(C)CCN(Cc1ccccc1)C(=O)[C@H](Cc1ccccc1)N1C(=O)c2ccccc2C1=O	-1.93
CSc1nsc(SCC(=O)Nc2ccccc2C(N)=O)n1	2.11
COc1ccc(NC(=O)CSc2nc(SC)ns2)c(OC)c1	4.38
O=C(O)c1cccc(N2C(=O)/C(=C/c3ccc([N+](=O)[O-])cc3)C=C2c2ccccc2)c1	7.59
O=C1/C(=C/c2ccc([N+](=O)[O-])cc2)C=C(c2ccccc2)N1c1ccccc1	10.5
COc1ccc(-n2c(SCC(=O)N3CCc4ccccc43)nnc2-c2c[nH]c3ccccc23)cc1	7.85
COc1ccccc1N(CC(=O)NC(C)(C)C)C(=O)CCC(=O)Nc1nccs1	-0.5
CC1(CCc2ccccc2)NC(=O)N(CC(=O)Nc2ccc(S(N)(=O)=O)cc2)C1=O (stereo not drawn)	0.35
NC[C@H](Cc1ccccc1)NCCCCC1CCCCC1	-8.88
CNC[C@@H](C)NC[C@@H](Cc1ccccc1)NCCc1ccccc1	1.77
COc1cccc(NC(=O)COC(=O)c2ccccc2SCC(=O)N2CCCC2)c1	5.04
Cc1cc(=O)[nH]c(Nc2cccc(Cl)c2C)n1	1.14
O=C(NS(=O)(=O)c1ccccc1Cl)c1ccc[nH]1	2.54
CCOc1ccc(C(C)NC(=O)Cc2ccccc2)cc1OCC (stereo not drawn)	-8.29
OCCN1CCN(c2nc(NCc3ccco3)c3ccccc3n2)CC1	-0.19
OCCNc1nc(N2CCN(Cc3ccccc3)CC2)nc2ccccc12	5.92
CCc1cccc(CC)c1NC(=O)CSc1nc2ccc(N3C(=O)C4C5C=CC(C5)C4C3=O)cc2s1 (stereo not drawn)	-11
CCc1cccc(CC)c1NC(=O)CSc1nc2ccc(N3C(=O)C4C(C3=O)[C@H]3C=C[C@@H]4C3)cc2s1 (stereo partly drawn)	-9.69
COc1cc(C(=O)Nc2cccc(S(=O)(=O)NCc3ccco3)c2)cc(OC)c1OC	0.68
COc1ccc(CCC(C)NC(=O)CCc2ccccc2)c(OC)c1 (stereo not drawn)	4.05
COc1cc(/C=N/NC(=O)c2csc3c2CCCC3)ccc1OCCN1CCOCC1	-0.72
COc1cc(/C=N/NC(=O)c2cc3ccccc3cc2O)ccc1OCCN1CCCCC1	9.28

Structure (SMILES)	inhibition [%]
COc1ccccc1CNC(=O)CN1CCN(S(=O)(=O)c2cccs2)CC1	-5.5
CSCCC(NS(=O)(=O)c1ccc(Cl)cc1)C(=O)OCC(=O)NC1CCCCC1 (stereo not drawn)	1.43
COc1ccc(NC2=NC(C)(C)CS2)cc1	-0.92
Cc1ccc(C(=O)CNc2ccc(Br)cc2)cc1	2.6
Cc1ccc(C(=O)CCNc2ccc(Br)cc2)o1	-5.24
CC12CCC(C(=O)Nc3cccc4ccccc34)(C1Br)C2(C)C (stereo not drawn)	5.17
CCOc1ccc(-c2cnc(SCC(N)=O)nc2N)cc1	62.7
CCCCOc1ccc(-c2nc(SCC(N)=O)n[nH]2)cc1	48.6
CCC1(c2ccc(F)cc2)NC(=O)N(CC(=O)N2c3ccccc3NC(=O)C2(C)C)C1=O (stereo not drawn)	1.45
CCOc1ccc(-n2c(Cc3ccccc3)nnc2SCc2c(C)noc2C)cc1	-5.75
Oc1ccc(-c2nc3ccc4ccccc4c3c3c2CCC3)cc1O	-2.27
COc1cc(-c2nc3ccc4ccccc4c3c3c2CCC3)ccc1O	-4
Cc1ccccc1NC(=O)CN1C(=O)NC2(CCc3ccccc32)C1=O (stereo not drawn)	8.44
Oc1ccc(Nc2ccnc3cc(Cl)ccc23)cc1	7.94
C/C(=N/Nc1ccnc2cc(Cl)ccc12)c1ccc(N)cc1	-2.9
Clc1ccc2c(NNc3ccccc3Cl)ccnc2c1	64.1
CC/C(=N\Nc1ccnc2cc(Cl)ccc12)c1ccc(O)cc1	9.75
COc1ccc(OC2C(=O)N(Cc3ccc(F)cc3)C2c2cc(OC)c(OC)c(OC)c2)cc1 (stereo not drawn)	20.5
COc1ccc(S(=O)(=O)Cc2ccc(C(=O)NC3CCC(C)CC3)o2)cc1 (stereo not drawn)	1.75
Cc1ccc(C(=O)CSc2nnc3n2CCCCC3)s1	-7.99
COCCCNC(=O)Nc1ccc2c(c1)N(C)C(=O)CS2	1.24
O=C(CN(CCc1ccccc1)C(=O)CNS(=O)(=O)c1ccc(F)cc1)NCc1ccco1	1.92
CCCCN1CCNC[C@@H]1c1ccccc1	-9.81
CCOC1OC(=O)C(Cl)=C1Nc1ccc(C)cc1C (stereo not drawn)	9.67

Structure (SMILES)	inhibition [%]
CCOC1OC(=O)C(Cl)=C1Nc1cc(C)ccc1C (stereo not drawn)	-3.33
Cc1ccc(NC(=O)C2CCN(C(=O)[C@@H]3Cc4ccccc4CN3)CC2)cc1	9.95
O=C(COC(=O)c1cc2ccccc2oc1=O)Nc1cccc(S(=O)(=O)N2CCCCCC2)c1	-4.32
CCOC(=O)Cc1csc(NC(=O)CSc2nnnn2-c2ccc(F)cc2)n1	-5.86
CCc1nnc(NC(=O)CN2C(=O)NC3(CC(C)CC(C)(C)C3)C2=O)s1 (stereo not drawn)	-0.6
CCOC(=O)c1sc(NC(=O)CN2C(=O)NC3(CC(C)CC(C)(C)C3)C2=O)c(C(=O)OCC)c1C (stereo not drawn)	5.68
CSCC[C@H](NC(=O)c1cccc(S(=O)(=O)N2CCN(C)CC2)c1)c1nc2ccccc2[nH]1	-7.51
CC(C(=O)Nc1ccc2c(c1)OCCO2)n1nnc(-c2ccccc2)n1 (stereo not drawn)	0.15
Cc1nc(C)c(CCNC(=O)c2ccccc2Br)s1	-5.7
S=C(Nc1ccccc1)NC1CCN(Cc2ccccc2)CC1	-9.83
O=C(NCCc1ccccc1)C(=O)NN=C1CCCC1	-3.67
S=C(NC1CCCCC1)N1CCN(Cc2ccccc2)CC1	-15.7
CC1CCCC/C1=N\NC(=S)Nc1ccccc1 (stereo not drawn)	0.51
O=C(CC(=O)NN=C1CCCC1)NCCc1ccccc1	4.48
Cc1ccc(NC(=S)N/N=C2\CCCCC2C)cc1 (stereo not drawn)	5.06
Cc1cccc(C)c1NC(=S)NCCc1ccccn1	3.14
CC1(C)C[C@H](O)[C@@]23C[C@@H](OC2=O)[C@]2(C)C(=CCC4[C@@]5(C)CC[C@H](O)C(C)(C)C5CC[C@]42C)[C@@H]3C1 (stereo partly drawn)	3.65
CCOC(=O)c1cc(CC)sc1NC(=O)COC(=O)C1CCC1	-15.8
Cc1cccc(C)c1NC(=O)CN1N=NC2C(=O)N(c3cccc(Cl)c3)C(=O)C21 (stereo not drawn)	2.55
CN(C)S(=O)(=O)c1cccc(NC(=O)CSc2nc3ccccc3[nH]2)c1	-2.08
O=C(Nc1nnc(C2CC2)s1)c1cncc(Br)c1	5.39
COc1ccc(CNC(=O)C(=O)NCCC2CCCCN2S(=O)(=O)c2cccs2)cc1 (stereo not drawn)	5.17
COc1ccc(CCNC(=O)C(=O)NCC2OCCN2S(=O)(=O)c2ccc(C)cc2)cc1OC (stereo not drawn)	-6.63
Cc1ccc(NC(=O)N2CCCC2C(=O)NCC2CCCCC2)cc1 (stereo not drawn)	5.67

Structure (SMILES)	inhibition [%]
Clc1ccc(Cl)c(-c2ccc(/C=N/c3ncn[nH]3)o2)c1	8.33
Cc1cc(C(=O)N/N=C/c2ccc(-c3ccc(C)c(Cl)c3)o2)n[nH]1	42.8
Cc1ccc(/C=N/n2c(COc3ccccc3)n[nH]c2=S)cc1	6.13
O=C(COC(=O)CCc1c[nH]c2ccccc12)Nc1ccc([N+](=O)[O-])cc1	2.33
Cc1ccc(NC(=O)COC(=O)Cc2c[nH]c3ccccc23)cc1C	-4.13
COc1cc(/C=C/C(=O)OCC(=O)NCCC2=CCCCC2)cc(OC)c1OC	2.02
Cc1cccc(NS(=O)(=O)c2ccc(C(=O)N3CCCC3)cc2)c1C	-8.71
Cc1ccccc1NS(=O)(=O)c1ccc(C(=O)N2CCN(c3ccccc3O)CC2)cc1	4.31
OC(COCc1ccc(Cl)cc1)CN1CCCCC1 (stereo not drawn)	1.29
C=CCNC(=O)/C(C#N)=C\c1cc(Cl)c(OCC)c(OC)c1	7.41
COc1cccc(CN(C)C(=O)CSCC(=O)Nc2cccc(C)c2)c1OC	-5.41
CC(C)C(=O)N=c1sc2cc(F)cc(F)c2n1C	-9.4
O=C(NCC1CC1)c1ccc(Nc2nc3ccc(Br)cc3[nH]2)cc1	-0.43
O=C(NCc1cccs1)c1cccc(Nc2nc3ccc(Br)cc3[nH]2)c1	-11
CC(=O)Oc1ccc(-c2cccc(C(=O)NCCO)c2)cc1	-0.93
O=S(=O)(NC1CCCCC1Nc1ccccc1)c1ccccc1 (stereo not drawn)	-7.27
O=C(CN(c1ccc(F)cc1)S(=O)(=O)c1ccc2c(c1)OCCO2)N1CCOCC1	1.58
CCCCCC(=O)NCc1c(C(F)(F)F)nn(C)c1N1CCOCC1	-1.96
O=C(CN1CCNC(=O)C1)NCCc1ccc(Cl)cc1Cl	-0.1
O=C(C[N+]12CCN(CC1)CC2)NCCc1ccc(Cl)cc1Cl	-3.14
COc1ccc(OC)c(NC(=O)c2cccnc2Sc2cc(C)ccc2C)c1	8.29
